Reference: article PMC7862700, “An all-to-all approach to the identification of sequence-specific readers for epigenetic DNA modifications on cytosine”

Assays:
Experiment in all cases: DAPPL (digital affinity profiling via proximity ligation, sequencing); 10 mM Tris-HCl pH 7.5, 50 mM NaCl, 1 mM DTT, 4% glycerol, room temperature, 30 min; GST-TFs on glutathione beads, 16-mer random dsDNA library, 0.1% formaldehyde crosslink after washing; high values mean tight binding
[1] = target: T1, FEV (Homo sapiens, UniProt Q99581 1-238); details: protein: recombinant; tags: N-terminal GST; dsDNA, one strand shown
T1 sequence: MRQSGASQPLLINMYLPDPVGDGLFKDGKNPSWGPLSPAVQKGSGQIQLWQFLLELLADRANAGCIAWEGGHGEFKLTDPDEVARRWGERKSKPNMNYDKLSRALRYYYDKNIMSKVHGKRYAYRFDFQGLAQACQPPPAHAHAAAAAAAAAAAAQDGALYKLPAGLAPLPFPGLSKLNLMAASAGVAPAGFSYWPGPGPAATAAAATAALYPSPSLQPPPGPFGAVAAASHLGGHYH
In short: (§1)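 GST fusions of human transcription factors were expressed in yeast and captured with glutathione beads. Once given DNA barcodes and pooled alongside a tag-only sample, they were incubated for 30 min at room temperature with 200 nmole of a random double-stranded 16-mer DNA library in Tris/NaCl/DTT/glycerol buffer, then washed, crosslinked (0.1% formaldehyde), proximity-ligated, PCR-amplified and sequenced on an Illumina NextSeq500. The binding signal of each hexamer is its read frequency for a factor divided by its frequency for the tag-only sample.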

[2] = target: ETV5 (Homo sapiens, UniProt P41161 1-510); details: protein: recombinant; tags: N-terminal GST; dsDNA, one strand shown
ETV5, sequence (P41161 whole entry): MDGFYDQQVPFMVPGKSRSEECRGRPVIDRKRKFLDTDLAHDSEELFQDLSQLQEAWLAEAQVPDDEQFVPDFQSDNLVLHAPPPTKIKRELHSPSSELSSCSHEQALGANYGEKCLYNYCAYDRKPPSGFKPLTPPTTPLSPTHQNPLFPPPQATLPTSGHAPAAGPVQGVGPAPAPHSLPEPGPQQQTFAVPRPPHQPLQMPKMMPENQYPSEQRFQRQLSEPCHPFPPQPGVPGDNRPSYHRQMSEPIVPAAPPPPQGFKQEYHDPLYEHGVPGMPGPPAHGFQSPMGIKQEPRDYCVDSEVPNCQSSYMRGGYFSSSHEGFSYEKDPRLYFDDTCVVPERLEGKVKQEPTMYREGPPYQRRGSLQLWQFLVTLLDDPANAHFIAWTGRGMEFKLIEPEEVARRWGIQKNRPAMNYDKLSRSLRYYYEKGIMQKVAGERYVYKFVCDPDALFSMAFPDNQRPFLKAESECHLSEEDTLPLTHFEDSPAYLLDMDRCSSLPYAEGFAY
In short: as §1

[3] = target: HSF1 (Homo sapiens, UniProt Q00613 1-529); details: protein: recombinant; tags: N-terminal GST; chain copies: 3; dsDNA, one strand shown
HSF1, sequence (Q00613 whole entry): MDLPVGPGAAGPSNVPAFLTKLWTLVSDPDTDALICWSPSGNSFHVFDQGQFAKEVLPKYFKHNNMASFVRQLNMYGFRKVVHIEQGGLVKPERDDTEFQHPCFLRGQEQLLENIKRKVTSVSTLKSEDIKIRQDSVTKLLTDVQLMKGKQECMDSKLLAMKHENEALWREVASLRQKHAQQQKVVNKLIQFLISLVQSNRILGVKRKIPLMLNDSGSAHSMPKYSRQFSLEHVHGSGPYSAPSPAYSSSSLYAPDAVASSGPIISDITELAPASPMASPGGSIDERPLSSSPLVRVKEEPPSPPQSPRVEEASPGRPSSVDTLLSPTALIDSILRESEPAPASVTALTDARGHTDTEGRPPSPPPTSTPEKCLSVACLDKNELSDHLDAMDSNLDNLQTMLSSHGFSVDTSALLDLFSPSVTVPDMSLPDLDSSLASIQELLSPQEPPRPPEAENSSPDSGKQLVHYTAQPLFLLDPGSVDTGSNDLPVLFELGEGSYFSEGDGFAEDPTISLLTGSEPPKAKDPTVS
In short: as §1

[4] = target: T2, SPIC (Homo sapiens, UniProt Q8N5J4 1-248); details: protein: recombinant; tags: N-terminal GST; dsDNA, one strand shown
T2 sequence: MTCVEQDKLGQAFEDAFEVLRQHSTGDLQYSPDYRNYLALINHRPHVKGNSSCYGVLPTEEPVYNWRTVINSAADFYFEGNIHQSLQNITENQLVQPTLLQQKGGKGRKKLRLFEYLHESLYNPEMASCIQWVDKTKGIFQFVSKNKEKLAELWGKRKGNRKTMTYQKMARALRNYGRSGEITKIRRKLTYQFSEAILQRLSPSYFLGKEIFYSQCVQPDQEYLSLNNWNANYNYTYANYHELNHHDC
In short: as §1

[5] = target: ELF4 (Homo sapiens, UniProt Q99607 1-663); details: protein: recombinant; tags: N-terminal GST; dsDNA, one strand shown
ELF4, sequence (Q99607 whole entry): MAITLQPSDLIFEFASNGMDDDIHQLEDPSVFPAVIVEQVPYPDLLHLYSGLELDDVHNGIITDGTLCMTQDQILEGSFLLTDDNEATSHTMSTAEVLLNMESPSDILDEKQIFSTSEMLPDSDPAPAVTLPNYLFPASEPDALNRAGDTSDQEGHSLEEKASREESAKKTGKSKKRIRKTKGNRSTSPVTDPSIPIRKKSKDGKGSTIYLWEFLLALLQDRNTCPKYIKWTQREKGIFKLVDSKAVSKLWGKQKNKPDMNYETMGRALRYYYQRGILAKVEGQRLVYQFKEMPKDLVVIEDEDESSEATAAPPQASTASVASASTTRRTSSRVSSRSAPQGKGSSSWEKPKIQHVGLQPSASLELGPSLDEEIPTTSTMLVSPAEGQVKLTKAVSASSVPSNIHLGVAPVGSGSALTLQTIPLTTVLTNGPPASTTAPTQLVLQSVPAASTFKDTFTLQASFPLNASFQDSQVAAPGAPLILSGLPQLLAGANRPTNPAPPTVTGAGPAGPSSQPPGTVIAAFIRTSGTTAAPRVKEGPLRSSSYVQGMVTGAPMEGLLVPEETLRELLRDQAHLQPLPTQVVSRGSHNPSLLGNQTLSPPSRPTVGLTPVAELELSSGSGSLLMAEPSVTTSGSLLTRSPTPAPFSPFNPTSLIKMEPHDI
In short: as §1

[6] = target: T3, ELK4 (Homo sapiens, UniProt P28324-2 1-405); details: protein: recombinant; tags: N-terminal GST; dsDNA, one strand shown
T3 sequence: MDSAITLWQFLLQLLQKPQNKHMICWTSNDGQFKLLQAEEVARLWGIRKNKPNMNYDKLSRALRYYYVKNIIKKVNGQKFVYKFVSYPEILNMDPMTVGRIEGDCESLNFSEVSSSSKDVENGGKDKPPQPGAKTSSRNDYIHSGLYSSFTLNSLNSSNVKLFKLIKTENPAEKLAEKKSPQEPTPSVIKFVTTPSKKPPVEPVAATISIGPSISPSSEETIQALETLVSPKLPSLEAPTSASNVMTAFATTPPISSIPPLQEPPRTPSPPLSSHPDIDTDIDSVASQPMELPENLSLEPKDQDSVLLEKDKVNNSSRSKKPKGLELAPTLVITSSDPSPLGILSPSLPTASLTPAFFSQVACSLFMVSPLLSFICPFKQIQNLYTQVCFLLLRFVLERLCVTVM
In short: as §1

[7] = target: T4, ELF3 (Homo sapiens, UniProt P78545 1-371); details: protein: recombinant; tags: N-terminal GST; dsDNA, one strand shown
T4 sequence: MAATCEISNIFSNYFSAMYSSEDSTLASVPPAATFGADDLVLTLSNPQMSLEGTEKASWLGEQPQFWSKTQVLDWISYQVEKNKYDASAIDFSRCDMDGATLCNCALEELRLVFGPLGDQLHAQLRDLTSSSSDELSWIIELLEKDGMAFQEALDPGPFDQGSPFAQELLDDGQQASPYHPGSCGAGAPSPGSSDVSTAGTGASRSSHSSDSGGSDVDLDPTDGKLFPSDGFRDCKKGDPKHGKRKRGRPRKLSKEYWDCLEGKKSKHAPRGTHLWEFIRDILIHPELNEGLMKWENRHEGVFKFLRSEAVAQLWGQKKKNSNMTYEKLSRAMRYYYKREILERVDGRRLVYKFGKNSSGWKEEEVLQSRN
In short: as §1

[8] = target: CRX (Homo sapiens, UniProt O43186 1-299); details: protein: recombinant; tags: N-terminal GST; dsDNA, one strand shown
CRX, sequence (O43186 whole entry): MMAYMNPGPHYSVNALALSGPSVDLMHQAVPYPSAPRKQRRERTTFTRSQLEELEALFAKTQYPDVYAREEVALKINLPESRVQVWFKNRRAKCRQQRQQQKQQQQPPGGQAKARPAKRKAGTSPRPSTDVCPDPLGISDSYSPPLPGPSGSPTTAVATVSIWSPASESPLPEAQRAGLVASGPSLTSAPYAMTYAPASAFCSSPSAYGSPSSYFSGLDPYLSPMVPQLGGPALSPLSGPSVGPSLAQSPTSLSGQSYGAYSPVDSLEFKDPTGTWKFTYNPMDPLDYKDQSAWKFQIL
In short: as §1

[9] = target: ETV1 (Homo sapiens, UniProt P50549 1-477); details: protein: recombinant; tags: N-terminal GST; dsDNA, one strand shown
ETV1, sequence (P50549 whole entry): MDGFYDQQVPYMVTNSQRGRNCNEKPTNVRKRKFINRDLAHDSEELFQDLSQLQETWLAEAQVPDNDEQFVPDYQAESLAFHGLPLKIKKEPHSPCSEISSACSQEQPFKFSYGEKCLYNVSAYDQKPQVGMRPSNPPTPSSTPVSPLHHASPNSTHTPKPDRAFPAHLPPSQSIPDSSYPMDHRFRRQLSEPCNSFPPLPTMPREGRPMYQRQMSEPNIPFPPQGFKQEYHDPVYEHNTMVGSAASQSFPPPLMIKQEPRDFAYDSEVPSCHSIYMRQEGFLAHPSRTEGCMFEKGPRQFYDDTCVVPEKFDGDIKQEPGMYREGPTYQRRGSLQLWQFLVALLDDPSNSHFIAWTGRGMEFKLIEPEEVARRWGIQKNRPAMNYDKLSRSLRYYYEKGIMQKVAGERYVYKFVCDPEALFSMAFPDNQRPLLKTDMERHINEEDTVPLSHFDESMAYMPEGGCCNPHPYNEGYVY
In short: as §1

[10] = target: T5, ERF (Homo sapiens, UniProt P50548 1-548); details: protein: recombinant; tags: N-terminal GST; dsDNA, one strand shown
T5 sequence: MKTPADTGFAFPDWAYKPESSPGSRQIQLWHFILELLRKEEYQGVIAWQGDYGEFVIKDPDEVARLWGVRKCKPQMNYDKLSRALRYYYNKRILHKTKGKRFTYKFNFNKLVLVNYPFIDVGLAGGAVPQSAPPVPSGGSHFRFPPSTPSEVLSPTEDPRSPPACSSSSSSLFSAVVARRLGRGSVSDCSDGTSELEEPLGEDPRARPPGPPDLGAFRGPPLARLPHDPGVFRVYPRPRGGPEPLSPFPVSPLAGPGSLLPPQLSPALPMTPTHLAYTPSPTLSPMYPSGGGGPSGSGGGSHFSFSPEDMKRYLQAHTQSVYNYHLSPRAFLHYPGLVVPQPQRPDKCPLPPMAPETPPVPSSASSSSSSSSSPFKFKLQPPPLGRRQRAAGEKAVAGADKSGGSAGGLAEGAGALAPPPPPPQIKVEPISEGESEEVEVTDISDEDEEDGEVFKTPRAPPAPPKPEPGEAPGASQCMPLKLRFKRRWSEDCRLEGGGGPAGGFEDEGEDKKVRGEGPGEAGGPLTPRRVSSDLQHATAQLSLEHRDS
In short: as §1

[11] = target: T6, ETV3L (Homo sapiens, UniProt Q6ZN32 1-361); details: protein: recombinant; tags: N-terminal GST; dsDNA, one strand shown
T6 sequence: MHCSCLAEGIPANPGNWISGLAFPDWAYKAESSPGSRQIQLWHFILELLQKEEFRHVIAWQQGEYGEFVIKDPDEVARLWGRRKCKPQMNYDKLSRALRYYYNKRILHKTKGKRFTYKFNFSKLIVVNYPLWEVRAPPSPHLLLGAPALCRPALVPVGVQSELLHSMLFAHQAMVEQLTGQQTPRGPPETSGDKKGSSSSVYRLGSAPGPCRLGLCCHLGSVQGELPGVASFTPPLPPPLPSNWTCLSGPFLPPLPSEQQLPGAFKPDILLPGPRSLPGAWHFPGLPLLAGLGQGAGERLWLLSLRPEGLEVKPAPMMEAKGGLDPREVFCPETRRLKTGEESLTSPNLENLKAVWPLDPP
In short: as §1

[12] = target: T7, ETS2 (Homo sapiens, UniProt P15036 1-469); details: protein: recombinant; tags: N-terminal GST; dsDNA, one strand shown
T7 sequence: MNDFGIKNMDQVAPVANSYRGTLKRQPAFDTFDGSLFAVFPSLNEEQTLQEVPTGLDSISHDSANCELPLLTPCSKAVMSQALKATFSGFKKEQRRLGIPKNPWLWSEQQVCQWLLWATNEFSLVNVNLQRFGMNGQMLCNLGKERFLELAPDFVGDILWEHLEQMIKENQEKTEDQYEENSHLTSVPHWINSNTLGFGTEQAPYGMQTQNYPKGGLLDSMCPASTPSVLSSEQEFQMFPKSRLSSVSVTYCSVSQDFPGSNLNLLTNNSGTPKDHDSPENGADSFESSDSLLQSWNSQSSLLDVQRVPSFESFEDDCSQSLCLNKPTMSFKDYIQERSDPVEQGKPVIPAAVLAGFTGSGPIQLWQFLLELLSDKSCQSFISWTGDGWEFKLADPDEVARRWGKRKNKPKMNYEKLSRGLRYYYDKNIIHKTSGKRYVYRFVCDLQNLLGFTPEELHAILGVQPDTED
In short: as §1

[13] = target: T8, SPDEF (Homo sapiens, UniProt O95238 1-335); details: protein: recombinant; tags: N-terminal GST; dsDNA, one strand shown
T8 sequence: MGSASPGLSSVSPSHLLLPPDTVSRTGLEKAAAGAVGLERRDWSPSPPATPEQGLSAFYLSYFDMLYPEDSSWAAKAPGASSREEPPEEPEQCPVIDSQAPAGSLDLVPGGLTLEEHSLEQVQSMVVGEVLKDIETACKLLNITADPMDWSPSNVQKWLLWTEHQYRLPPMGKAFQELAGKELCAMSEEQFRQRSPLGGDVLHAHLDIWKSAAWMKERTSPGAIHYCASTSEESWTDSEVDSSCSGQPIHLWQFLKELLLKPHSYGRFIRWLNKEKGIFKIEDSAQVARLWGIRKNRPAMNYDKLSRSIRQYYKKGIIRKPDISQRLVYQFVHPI
In short: as §1

[14] = target: T9, ETV7 (Homo sapiens, UniProt Q9Y603 1-341); details: protein: recombinant; tags: N-terminal GST; dsDNA, one strand shown
T9 sequence: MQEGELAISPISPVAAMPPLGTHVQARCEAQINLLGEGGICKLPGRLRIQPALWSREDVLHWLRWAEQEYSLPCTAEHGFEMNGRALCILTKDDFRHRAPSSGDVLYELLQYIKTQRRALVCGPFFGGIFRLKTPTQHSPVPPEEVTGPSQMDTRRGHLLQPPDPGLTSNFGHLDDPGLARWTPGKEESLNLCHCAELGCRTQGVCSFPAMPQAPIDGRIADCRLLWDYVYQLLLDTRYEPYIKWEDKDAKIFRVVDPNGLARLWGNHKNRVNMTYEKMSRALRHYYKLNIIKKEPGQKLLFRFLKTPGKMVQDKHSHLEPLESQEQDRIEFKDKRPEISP
In short: as §1

[15] = target: T10, ELF5 (Homo sapiens, UniProt Q9UKW6-2 1-255); details: protein: recombinant; tags: N-terminal GST; dsDNA, one strand shown
T10 sequence: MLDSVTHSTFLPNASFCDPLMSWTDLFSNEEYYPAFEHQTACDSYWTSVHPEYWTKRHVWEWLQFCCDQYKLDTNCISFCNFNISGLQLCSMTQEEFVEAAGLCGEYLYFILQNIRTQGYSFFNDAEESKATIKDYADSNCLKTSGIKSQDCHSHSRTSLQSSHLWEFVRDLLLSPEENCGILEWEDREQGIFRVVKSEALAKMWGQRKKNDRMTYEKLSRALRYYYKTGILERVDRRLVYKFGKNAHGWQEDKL
In short: as §1

[16] = target: T11, ETV3 (Homo sapiens, UniProt P41162-2 1-143); details: protein: recombinant; tags: N-terminal GST; dsDNA, one strand shown
T11 sequence: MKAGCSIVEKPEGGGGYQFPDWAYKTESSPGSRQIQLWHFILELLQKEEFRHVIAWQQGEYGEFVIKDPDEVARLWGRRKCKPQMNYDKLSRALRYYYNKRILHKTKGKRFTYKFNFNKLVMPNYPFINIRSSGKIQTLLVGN
In short: as §1

[17] = target: ETV6 (Homo sapiens, UniProt P41212 1-452); details: protein: recombinant; tags: N-terminal GST; dsDNA, one strand shown
ETV6, sequence (P41212 whole entry): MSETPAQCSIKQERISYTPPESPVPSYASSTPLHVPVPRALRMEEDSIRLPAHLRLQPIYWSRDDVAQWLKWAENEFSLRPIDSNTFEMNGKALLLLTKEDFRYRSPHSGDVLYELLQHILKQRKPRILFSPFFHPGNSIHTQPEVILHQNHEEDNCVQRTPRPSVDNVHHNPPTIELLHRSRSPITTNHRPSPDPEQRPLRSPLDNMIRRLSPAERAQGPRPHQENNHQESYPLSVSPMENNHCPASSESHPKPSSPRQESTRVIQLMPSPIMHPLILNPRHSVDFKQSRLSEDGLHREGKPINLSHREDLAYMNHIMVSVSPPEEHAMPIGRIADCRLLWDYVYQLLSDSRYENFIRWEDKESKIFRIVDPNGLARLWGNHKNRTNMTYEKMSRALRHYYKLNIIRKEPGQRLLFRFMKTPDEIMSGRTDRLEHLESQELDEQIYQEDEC
In short: as §1

Sequence | binding signal [1] | binding signal [2] | binding signal [3] | binding signal [4] | binding signal [5] | binding signal [6] | binding signal [7] | binding signal [8] | binding signal [9] | binding signal [10] | binding signal [11] | binding signal [12] | binding signal [13] | binding signal [14] | binding signal [15] | binding signal [16] | binding signal [17]
AAAGTT | 1.01 fold enrichment (6-mer frequency, TF over GST control) | 1.16 fold enrichment (6-mer frequency, TF over GST control) | 1.43 fold enrichment (6-mer frequency, TF over GST control) | 1.03 fold enrichment (6-mer frequency, TF over GST control) | 1.14 fold enrichment (6-mer frequency, TF over GST control) | 1.19 fold enrichment (6-mer frequency, TF over GST control) | 1.1 fold enrichment (6-mer frequency, TF over GST control) | 1.22 fold enrichment (6-mer frequency, TF over GST control) | 1.07 fold enrichment (6-mer frequency, TF over GST control) | 1.08 fold enrichment (6-mer frequency, TF over GST control) | 1.13 fold enrichment (6-mer frequency, TF over GST control) | 1.09 fold enrichment (6-mer frequency, TF over GST control) | 1.01 fold enrichment (6-mer frequency, TF over GST control) | 1.15 fold enrichment (6-mer frequency, TF over GST control) | 1.08 fold enrichment (6-mer frequency, TF over GST control) | 1.09 fold enrichment (6-mer frequency, TF over GST control) | 1.06 fold enrichment (6-mer frequency, TF over GST control)
AAGGTT | 1.02 fold enrichment (6-mer frequency, TF over GST control) | 1.01 fold enrichment (6-mer frequency, TF over GST control) | 1.27 fold enrichment (6-mer frequency, TF over GST control) | 1.03 fold enrichment (6-mer frequency, TF over GST control) | 1.09 fold enrichment (6-mer frequency, TF over GST control) | 1.12 fold enrichment (6-mer frequency, TF over GST control) | 1.35 fold enrichment (6-mer frequency, TF over GST control) | 1.17 fold enrichment (6-mer frequency, TF over GST control) | 1.07 fold enrichment (6-mer frequency, TF over GST control) | 1.01 fold enrichment (6-mer frequency, TF over GST control) |  | 1.08 fold enrichment (6-mer frequency, TF over GST control) | 1.02 fold enrichment (6-mer frequency, TF over GST control) | 1.15 fold enrichment (6-mer frequency, TF over GST control) | 1.1 fold enrichment (6-mer frequency, TF over GST control) | 1.07 fold enrichment (6-mer frequency, TF over GST control) | 1 fold enrichment (6-mer frequency, TF over GST control)
